# Compound activity: PubChem, Sanford-Burnham Center for Chemical Genomics
# NLRP3 yeast inh = blocks the NALP3 inflammasome reconstituted in yeast; hit rate 0.39% among 330,000; inhibition, % at 10 µM; Yeast reconstituted NLRP3/ASC/caspase-1, beta-gal luminescence, 24 h;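 active means inhibition of 50% or more; inactive means inhibition below 50%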
# tim10-1 inh = growth inhibitors of tim10-1 mutant yeast. S. cerevisiae tim10-1 ts strain growth, BacTiter-Glo, 24 h. inhibition, % at 20 µM. hit rate 2.2% among 330,000;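 active means inhibition of at least 40%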;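 further: mutant grown at 25 °C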
# tim23-1 inh = inhibits growth of tim23-1 mutant yeast. S. cerevisiae tim23-1 growth, BacTiter-Glo luminescence, 24 h. inhibition, % at 20 µM. hit rate 1.3% among 330,000. AID 463212;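 active means growth inhibition of the mutant yeast at or above 50%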;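 further: temperature-sensitive mutant grown at 25 °C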
# NALP1 inh = inhibitors of NALP1 inflammasome in yeast; S. cerevisiae NALP1/ASC/caspase-1 growth, X-gal OD620, 72 h; inhibition, % at 10 µM; hit rate 0.61% among 280,000; AID 2071; in the data active means inhibition mostly above about 24%, no sharp cut-off; inactive means mostly below about 32%
# TIM10 inh = inhibits growth of TIM10 yeast strain | AID 463195 | S. cerevisiae TIM10 strain growth, BacTiter-Glo luminescence, 24 h | hit rate 1.4% among 330,000 | inhibition, % at 10 µM;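 active means inhibition of 40% or more at the single tested concentration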;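 further: wild-type TIM10 isogenic control strain grown at permissive 25 °C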
# tim23-1 conf = tim23-1 yeast growth inhibition, confirmed. inhibition, % at 20 µM. hit rate 83% among 4,400. AID 463218. shares compounds with tim23-1 inh. S. cerevisiae tim23-1 growth, BacTiter-Glo luminescence, 24 h;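 active means inhibition above about 39% in either of two replicate wells at 20 µM, limit read from the data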;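 further: temperature-sensitive tim23-1 mutant grown at 25 °C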
# A number is an active result; . = inactive; / = no result given. The list is not random: actives were taken first. Their share in the collection is about 4%.
SMILES,NLRP3 yeast inh,tim10-1 inh,tim23-1 inh,NALP1 inh,TIM10 inh,tim23-1 conf
O=C(Nc1cccc2cccnc12)c1ccccc1Cl,.,.,.,/,.,/
O=c1cc(-c2ccccc2Cl)oc2c(NS(=O)(=O)c3cc(Cl)cc(Cl)c3O)ccc(O)c12,.,.,52,.,.,.
O=C(Cc1ccc(Cl)cc1)Nc1ncc([N+](=O)[O-])s1,/,/,/,.,/,/
O=C(/C=C/N1CCOCC1)c1ccc(-c2ccccc2)cc1,.,.,52,.,.,.
CCOc1ccc2nc(NC(=O)c3ccccn3)sc2c1,.,.,.,/,.,/
CC(=O)n1cc(N(C(=O)CCl)c2ccccc2)c2ccccc21,.,.,54,.,.,.
c1ccc(Nc2nc(-c3cccs3)cs2)nc1,.,.,57,.,.,.
O=[N+]([O-])c1ccc(/C=N/NC(=S)Nc2ccc(Cl)cc2Cl)s1,.,.,.,/,.,/
CCN(Cc1ccccc1)C(=O)CS(=O)(=O)c1ccccc1,.,.,.,.,.,/
Cc1nc2ccccc2c(=O)n1NC(=O)Cc1ccc(Br)cc1,.,.,.,.,.,/
O=C(N/N=C/c1ccc([N+](=O)[O-])o1)c1cc(-c2ccncc2)nc2ccccc12,.,.,.,.,.,/
CCOc1ccc(/C=N/n2c(COc3ccccc3)n[nH]c2=S)cc1OC,.,.,.,.,.,/
Cc1ccc(CN2Cc3cccc4c3[C@@H](CC2=O)[C@H](O)[C@H](O)C4)cc1,.,.,.,/,.,/
O=C(/C=C/c1cccnc1)c1ccccc1O,.,.,51.5,.,.,50.5
CCCCCOC(=O)Cc1c(C)nc(-c2ccccc2)[nH]c1=O,.,.,54,.,.,52
COc1ccc(/C=C2\SC(=Nc3ccccc3OC)NC2=O)cc1,.,.,53,.,.,60
Nc1nc(Nc2ccccc2)sc1C(=O)c1ccccc1,.,.,54,/,.,43
COc1ccc(C2CC(=O)Oc3c(C(C)C)ccc(C)c32)cc1 (stereo not drawn),/,.,54.2,/,.,41.5
COc1ccc(Cl)cc1C(=O)Nc1cccc(-c2ccc3nncn3n2)c1,.,.,.,.,.,/
Fc1ccc(/C=N/NC(=S)Nc2ccc(Cl)cc2)cc1F,.,.,.,.,.,/
CC(=O)Nc1ccc(S(=O)(=O)NC2CC(=O)N(c3ccc(C)cc3)C2)cc1 (stereo not drawn),.,.,.,/,.,/
O=c1c2cn[nH]c2nc(SCc2c(F)cccc2F)n1-c1ccc(Cl)cc1,.,.,52,.,.,54
N#C/C(=C\c1ccncc1)C(=O)Nc1ccc(C(=O)O)cc1,.,.,.,.,.,/
N/C(=N/O)c1nc(N2CCCC2)nc(N2CCCC2)n1,.,.,.,/,.,/
N#CCCN(C(=O)COC(=O)CCN=C1NS(=O)(=O)c2ccccc21)c1ccc(F)cc1,.,.,.,/,.,/
SMILES,NLRP3 yeast inh,tim10-1 inh,tim23-1 inh,NALP1 inh,TIM10 inh,tim23-1 conf
COc1ccc(CCNS(=O)(=O)c2ccc(Br)cc2)cc1,.,.,51.8,.,.,.
COc1ccc(C(=O)Cn2c(C)nc([N+](=O)[O-])c2Br)cc1,.,.,.,.,.,/
CN(C)CCCNC(=O)c1cc(C(=O)c2cccc(Cl)c2Cl)c[nH]1,.,.,.,.,.,/
Cc1ccc(S(=O)(=O)N2[C@@H](c3ccc(C(C)(C)C)cc3)C(C(=O)O)=CC[C@H]2c2cccc(Cl)c2)cc1,.,.,53.0,/,.,44.4
CCC(C)Sc1cc(-c2nc3cc(C)ccn3c2NC2CCCCC2)ccc1OC (stereo not drawn),.,.,60,/,.,49
COc1ccc(-c2csc(Nc3cc(C)ccn3)n2)cc1OC,.,.,94,.,.,.
CC1CCN(c2nnc(N3CCC(C)CC3)c3ccccc23)CC1,.,.,70,.,.,57
CCc1nnc(NS(=O)(=O)c2ccc(NC(=S)NC(=O)/C=C/c3ccc(C(C)C)cc3)cc2)s1,.,.,51.8,.,.,54.7
Cc1nc(-c2ccc3c(c2)OCO3)cs1,.,.,.,.,.,/
O=c1c2ccccc2nc(-c2cccc(Cl)c2)n1O,.,.,59,.,.,59
Cc1ccc(NC(=O)COC(=O)CN2C(=O)NC3(CCCC3)C2=O)cc1Cl,.,.,.,/,.,/
COc1ccccc1N1CCN(C(C)C(=O)N2CC(C)OC(C)C2)CC1 (stereo not drawn),.,.,.,.,.,/
CC(=O)NC(Cc1ccc(C)cc1)C(=O)NC1CCN(S(=O)(=O)c2ccccc2)CC1 (stereo not drawn),.,.,.,.,.,/
CN(C)S(=O)(=O)c1cccc(NC(=O)c2cccc(S(=O)(=O)N3CCCCC3)c2)c1,.,.,.,/,.,/
Cc1ccc(NC(=O)c2ccc(OCc3c(C)noc3C)cc2)cc1C,.,.,59,/,.,56
Cc1ccccc1C(=O)Oc1cccc2c(O)cccc12,.,.,72.4,.,.,49.1
C=CCn1c(SCc2cc(=O)n3ccsc3n2)nc2ccccc2c1=O,.,.,51,.,.,56
Cc1ccc2occ(/C=N/NC(=O)c3ccncc3)c(=O)c2c1,.,.,51.1,.,.,50.5
N#Cc1ccc(NC(=S)NC(=O)C2CCCCC2)cc1,.,.,50.8,/,.,49.0
CCOC(=O)Nc1ccc(Cc2ccncc2)cc1,.,.,.,.,.,/
Fc1ccc(CSc2nc3ccccc3[nH]2)c2ccccc12,.,.,56,.,.,55
O=C(O)c1ccccc1N=Nc1ccc(O)cc1,.,.,.,/,.,/
Fc1ccc(NC(=S)NNc2ncc(C(F)(F)F)cc2Cl)c(F)c1,.,.,.,.,.,/
CC(C)NC(=S)N/N=C/C1=CCC2CC1C2(C)C (stereo not drawn),.,.,56,.,.,.
Cc1ccc(O)c(N=Nc2ccccc2)n1,.,.,54.3,/,.,54.0
SMILES,NLRP3 yeast inh,tim10-1 inh,tim23-1 inh,NALP1 inh,TIM10 inh,tim23-1 conf
Cc1cccc(N2C(=O)/C(=C\c3ccc(C(=O)O)cc3)c3ccccc3C2=O)c1,.,.,56,.,.,.
N#C/C(=C\c1ccncc1)c1nc2ccccc2[nH]1,.,.,.,.,.,/
COC(=O)c1ccc(/C=C/C(=O)OCC(=O)Nc2sccc2C(N)=O)cc1,.,.,.,/,.,/
O=C(N/N=C/c1coc2ccc(Cl)cc2c1=O)c1cc(O)cc(O)c1,.,.,71.6,.,.,70.2
CN1c2ccccc2C(=O)C(=C2SCCCS2)S1(=O)=O,.,.,53,.,.,54
CCCNC(=O)N1CCCC(C(=O)c2cccc(Cl)c2)C1 (stereo not drawn),.,.,.,.,.,/
COc1ccc(NC2c3ncccc3C(=O)N2Cc2cccs2)cc1 (stereo not drawn),.,.,.,.,.,/
COc1ccc(C2CC(=O)Oc3cc(OC)ccc32)cc1 (stereo not drawn),/,.,50.3,/,.,.
COc1ccc(C2CC(=O)Oc3cc(C)cc(C)c32)cc1 (stereo not drawn),/,.,.,/,.,/
Oc1ccc(-c2csc(Nc3ccccn3)n2)c(O)c1,.,.,72,.,.,54
O=C(NC(=S)NC1CCCC1)c1ccccc1,.,.,58,.,.,46
Cc1cc(-c2nn(-c3ccccc3F)cc2CNCCc2cnc[nH]2)c(C)s1,.,.,.,.,.,/
